High-throughput results from PubChem.
Compounds with a hit are over-represented: about 0.77% of the library has one in this group of screens.
Mtb hypoxia rep: reduces hypoxia-regulated biosensor signal in M. tuberculosis; M. tuberculosis hypoxia-regulated fluorescent reporter, fluorescence; fluorescence inhibition, % (no concentration beside the values); 300,000 compounds, 0.1% hits; in the data active means fluorescence inhibition mostly above about 23%, no sharp cut-off; inactive means mostly below about 17%
Mtb bLac sens: beta-lactam sensitization of Mtb H37Rv; M. tuberculosis H37Rv growth with meropenem, percent inhibition; inhibition, % at 25 µM; 330,000 compounds, 0.27% hits; AID 434955;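 further: growth measured after seven days incubation then overnight dye step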
Rv3671c protease: inhibitors of M. tuberculosis serine protease Rv3671c; inhibition, % at 5.96 µM; AID 2606; 320,000 compounds, 0.048% hits; in the data active means inhibition above about 38%;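 further: extracellular domain of Rv3671c used as enzyme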
UGM FP inh: Mtb UDP-galactopyranose mutase inhibition; 320,000 compounds, 0.06% hits; inhibition, % at 10 µM; purified UGM, fluorescence polarization probe displacement; P9WIQ1; AID 504406; in the data active means inhibition above about 10%, passing the limit was not always enough
Target sequence (P9WIQ1 whole entry, looked up): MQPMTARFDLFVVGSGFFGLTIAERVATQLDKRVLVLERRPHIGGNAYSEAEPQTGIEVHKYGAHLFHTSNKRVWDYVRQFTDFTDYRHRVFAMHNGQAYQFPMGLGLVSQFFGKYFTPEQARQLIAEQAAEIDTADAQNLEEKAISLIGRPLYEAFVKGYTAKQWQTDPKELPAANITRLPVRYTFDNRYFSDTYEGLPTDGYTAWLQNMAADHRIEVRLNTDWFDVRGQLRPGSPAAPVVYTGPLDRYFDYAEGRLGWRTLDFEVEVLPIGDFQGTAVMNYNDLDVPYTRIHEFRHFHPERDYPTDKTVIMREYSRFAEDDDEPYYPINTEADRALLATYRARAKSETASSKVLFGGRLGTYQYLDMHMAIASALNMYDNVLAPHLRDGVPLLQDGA
RecA splice inh: blocks M. tuberculosis RecA intein splicing. P9WHJ3. cell-free RecA intein splicing, fluorescence. inhibition, % (concentration not given with the values). 290,000 compounds, 0.75% hits. AID 2221; in the data active means inhibition above about 30%
GFP chromophore: counter-screen GFP chromophore formation inhibition. 2,100 compounds, 83% hits. shares compounds with RecA splice inh. EC50, µM. AID 434968. cell-free GFP chromophore formation, fluorescence
Each line names hits and unclear results; the compound was inactive in the other large screens (follow-up assays come after a bar, where shown). Unless noted, how the calls were made is not given here.

CCCCn1c(NC(=O)c2ccco2)c(S(=O)(=O)c2ccc(C)cc2)c2nc3ccccc3nc21	RecA splice inh 56.8 (no result: Mtb bLac sens, Rv3671c protease, UGM FP inh) | GFP chromophore inconclusive
CCCN1CCC(=O)N(C(CSc2ccccc2)CC(C)C)CC1 (configuration not stated)	none (no result: Mtb bLac sens, Rv3671c protease, UGM FP inh, RecA splice inh)
Cc1ccc(SCc2cc(=O)n(C)[nH]2)cc1	RecA splice inh 95.3 | GFP chromophore 19.2
Cc1cc(C=C2NC(=O)NC2=O)c(C)n1-c1sc2c(c1C#N)CCCC2	none (no result: Mtb bLac sens, Rv3671c protease, UGM FP inh, RecA splice inh)
COc1ccccc1/C=C/C1(C(=O)NC2CCCC2)CC(=O)N1c1ccc(F)cc1 (configuration not stated)	RecA splice inh 57 | GFP chromophore 22
Cc1[nH]n(C(N)=S)c(=O)c1C(c1ccccc1)C(C#N)C#N (configuration not stated)	RecA splice inh 43 (no result: Mtb hypoxia rep)
Cc1cccc(C)c1-n1cccc1/C=C1\SC(=S)N(c2cccc(C(=O)O)c2)C1=O	RecA splice inh 33 | GFP chromophore 11
CC(C)(C)c1cnnn1-c1ccc(C=O)cc1	none
CC1(C)OC2C(CO)OC(n3ccc(=O)[nH]c3=O)C2O1 (configuration not stated)	none (no result: Mtb bLac sens, Rv3671c protease, UGM FP inh, RecA splice inh)
CC(=O)Nc1cccc(C(=O)N/N=C/c2cccnc2)c1	none (no result: Mtb hypoxia rep)
CC=C(C)C(=O)Nc1cccc(C2=NOC3(C2)CC(C(N)=O)N(C(=O)CC#N)C3)c1 (configuration not stated)	none (no result: Mtb bLac sens, Rv3671c protease, UGM FP inh, RecA splice inh)
CCCc1[nH]nc2c1C(c1ccoc1)C(C#N)=C(N)O2 (configuration not stated)	RecA splice inh 61 | GFP chromophore 19
O=[N+]([O-])c1cc(Br)c(Nc2ccccc2)c([N+](=O)[O-])c1	RecA splice inh 64 | GFP chromophore 20
CSc1nnc(NC(=O)C23CC4CC(CC(C4)C2)C3)s1	none | GFP chromophore inactive
C#CCOCCOCCOCCNc1nc(N2CCN(C(=O)C(CCC(=O)O)n3cc(C(N)Cc4ccc(O)cc4)nn3)CC2)nc(N2CCN(C(=O)C(CCCCN)n3cc(C(N)C(C)CC)nn3)CC2)n1 (configuration not stated)	none (no result: Mtb bLac sens, Rv3671c protease, UGM FP inh, RecA splice inh)
COC(=O)C1=C(c2ccc(OC)c(OC)c2)CC2CCC1N2C(=O)N1CCCC1 (configuration not stated)	none (no result: Mtb bLac sens, Rv3671c protease, UGM FP inh, RecA splice inh)
CCOc1ccccc1N1CCN(C(=O)c2ccc(-c3ccc(OC(C)=O)cc3)cc2)CC1	RecA splice inh 31 | GFP chromophore inactive
CC(C)CC(CSc1ccccc1)N1CCN(CC(C)C)CCC1=O (configuration not stated)	none (no result: Mtb bLac sens, Rv3671c protease, UGM FP inh, RecA splice inh)
CC(NC(=O)c1nc[nH]c1C(=O)NCc1ccccc1)c1ccccc1 (configuration not stated)	none (no result: Mtb bLac sens, Rv3671c protease, UGM FP inh, RecA splice inh)
NC(=NOS(=O)(=O)c1ccccc1)c1ccncc1	none (no result: Mtb bLac sens, Rv3671c protease, UGM FP inh, RecA splice inh)
O=C(COC(=O)c1cccnc1Cl)NC1CCCCCC1	none (no result: RecA splice inh)
CCOc1cc(CNc2ccc(O)cc2)ccc1OCc1ccc(Cl)cc1Cl	RecA splice inh 40 (no result: Mtb hypoxia rep) | GFP chromophore inactive
Cc1[nH]nc2c1C1(CCC(c3ccccc3)CC1)C(C#N)=C(N)O2 (configuration not stated)	RecA splice inh 77 | GFP chromophore 25
COc1cc2c(cc1OC)C1C(=O)c3ccc4c(c3OC1CO2)CC(C(C)(C)O)O4 (configuration not stated)	none (no result: Mtb bLac sens, Rv3671c protease, UGM FP inh, RecA splice inh)
CCCCNC(=O)c1c(N)n(Cc2ccc3c(c2)OCO3)c2nc3ccccc3nc12	RecA splice inh 68 | GFP chromophore inactive
FC(F)(F)c1nnc(-c2ccccc2)nc1Sc1ccccc1	RecA splice inh 63.3 (no result: Mtb hypoxia rep) | GFP chromophore 27
Cc1ccc(SCc2[nH]nc3c2C2(CCSCC2)C(C#N)=C(N)O3)cc1	RecA splice inh 60 | GFP chromophore 16
CCCCN1C(=S)NCC1c1ccccc1 (configuration not stated)	none (no result: Mtb bLac sens, Rv3671c protease, UGM FP inh, RecA splice inh)
COc1ccc(CC2CN3C(=NCC3Cc3ccc(O)cc3)N2CC(C)NC(=O)CCC2CCCCC2)cc1 (configuration not stated)	none (no result: Mtb bLac sens, Rv3671c protease, UGM FP inh, RecA splice inh)
O=S(=O)(N[C@H]1C[C@@H](NS(=O)(=O)OCC(Cl)(Cl)Cl)C2CCCCC21)OCC(Cl)(Cl)Cl (some centres not stated)	RecA splice inh 32 (no result: Mtb hypoxia rep) | GFP chromophore inactive
Cc1cc(=O)n(-c2ccccc2Cl)[nH]1	RecA splice inh 87.3 | GFP chromophore 17.9
Cc1c(C(c2cccc([N+](=O)[O-])c2O)c2c(C)n(C)n(-c3ccccc3)c2=O)c(=O)n(-c2ccccc2)n1C	Mtb bLac sens inconclusive
CC1=NN(c2ccccc2)C(=O)C1=C(C)C	RecA splice inh 55 | GFP chromophore 8.5
N#CCCn1[nH]c(-c2ccccc2)cc1=O	RecA splice inh 97.1 | GFP chromophore 5.08
N=c1c2c(-c3ccccc3)c(-c3ccccc3)n(Cc3ccco3)c2ncn1Cc1ccccc1	RecA splice inh 59.2 | GFP chromophore 5.2
CC1(C)SC2C(NC(=O)C(N)c3ccccc3)C(=O)N2C1C(=O)OC1OC(=O)c2ccccc21 (configuration not stated)	none (no result: Mtb bLac sens, Rv3671c protease, UGM FP inh, RecA splice inh)
O=c1[nH]cnc2cc(-c3ccc(Br)cc3)sc12	none
CCOCCCn1c(SCC(=O)Nc2oc(C)c3c(C)n[nH]c(=O)c23)nc2ccccc2c1=O	none (no result: Mtb bLac sens, Rv3671c protease, UGM FP inh, RecA splice inh)
O=C(O)CCS(=O)(=O)c1nc(-c2cccs2)cc(C(F)(F)F)n1	none (no result: Mtb bLac sens)
Nc1ccc2nn(-c3ccccc3)nc2c1	none (no result: Mtb bLac sens, Rv3671c protease, UGM FP inh, RecA splice inh)
CC(C)(C)c1cnnn1-c1ccc(C(=O)CCl)cc1	RecA splice inh 74.7 | GFP chromophore 5.87
COc1cc(/C=C2/C(=N)N3C(=NC2=O)SN=C3S(C)(=O)=O)ccc1OC(=O)c1ccco1	none
Cc1cc(C)nc(N2N=C(C(C)(C)C)CC2=O)n1	RecA splice inh 40 | GFP chromophore 34
CC(=O)Oc1ccccc1N(C(C)=O)S(=O)(=O)c1ccc(C)cc1	none
Cc1cc(=O)n(-c2ccc(O)cc2)[nH]1	RecA splice inh 97.1 | GFP chromophore 2.21
Cc1ccc(S(=O)(=O)c2c(N)n(CCCO)c3nc4ccccc4nc23)cc1	none
O=C(C=Cc1cccs1)N1CCC2(CC1)Oc1ccc(Cl)cc1C(=O)C21CC(c2cccnc2)=NO1 (configuration not stated)	none (no result: Mtb bLac sens, Rv3671c protease, UGM FP inh, RecA splice inh)
O=C(CSCc1cc(=O)[nH][nH]1)Nc1ccc(F)cc1	RecA splice inh 85 | GFP chromophore 12
Cc1nn(-c2ccccc2)c2c1C(c1cccs1)C(C#N)=C(N)O2 (configuration not stated)	RecA splice inh 91.9 (no result: Mtb hypoxia rep) | GFP chromophore 9.81
CN1CCN(C(c2ccc(Cl)cc2)c2cc(Cl)c3cccnc3c2O)CC1 (configuration not stated)	RecA splice inh 79 (no result: Mtb hypoxia rep) | GFP chromophore 31
O=C1C(Cl)=C(N2CCCCC2)C(=O)C(Cl)=C1c1cnc(N2CCCCC2)s1	RecA splice inh 35 (no result: Mtb bLac sens, Rv3671c protease, UGM FP inh) | GFP chromophore 0.45
COc1cc(/C=N/NC(=O)CC2(C)OCCCO2)ccc1OCc1ccccc1	RecA splice inh 39.4 (no result: Mtb hypoxia rep) | GFP chromophore 3.11
CCOC(=O)/C(C#N)=C\c1cccnc1	none
